Test results: the supplement of paper PMC8728848
Only a selection was taken, and the strongest signals are over-represented in it overall.

Assays:
Test in all cases: glycan array binding signal (z-score within array); higher = stronger binding
Conditions in all cases: glycan notation: IUPAC condensed, linker removed
[1] = target: Fuc(a1-2)Gal(b1-4)GlcNAc(b1-3)[Fuc(a1-3)[Gal(b1-4)]GlcNAc(b1-6)]Gal(b1-4)Glc
Method in brief: (§1)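 Arrays were curated from the Consortium for Functional Glycomics database, 3228 in total, and kept only where the protein sequence was available. Binding is expressed as a within-array Z-score. This score was averaged across arrays of the same protein sequence at different concentrations or buffers and across linkers, and negative values can be read as non-binding.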

[2] = target: Fuc(a1-2)Gal(b1-4)[Fuc(a1-3)]GlcNAc(b1-3)Gal(b1-4)[Fuc(a1-3)]GlcNAc(b1-3)Gal(b1-4)[Fuc(a1-3)]GlcNAc
Method in brief: as §1

[3] = target: Fuc(a1-2)[Gal(a1-3)]Gal(b1-3)GlcNAc(b1-6)GalNAc
Method in brief: as §1

[4] = target: Fuc(a1-2)[GalNAc(a1-3)]Gal(b1-4)[Fuc(a1-3)]GlcNAc
Method in brief: as §1

[5] = target: Fuc(a1-3)[Gal(b1-4)]GlcNAc(b1-6)GalNAc
Method in brief: as §1

[6] = target: Fuc(a1-3)[GalNAc(b1-4)]GlcNAc6S
Method in brief: as §1

[7] = target: Gal(a1-3)Gal(b1-3)GlcNAc(b1-2)Man(a1-3)[Gal(a1-3)Gal(b1-3)GlcNAc(b1-2)Man(a1-6)]Man(b1-4)GlcNAc(b1-4)GlcNAc
Method in brief: as §1

Gal(a1-4)Gal(b1-4)GlcNAc = target: Gal(a1-4)Gal(b1-4)GlcNAc
Method in brief: as §1

[8] = target: Gal(b1-3)GalNAc(a1-3)[Fuc(a1-2)]Gal(b1-4)GlcNAc
Method in brief: as §1

[9] = target: Gal(b1-3)GlcNAc(b1-2)[Gal(b1-3)GlcNAc(b1-6)]Man(a1-6)[Gal(b1-3)GlcNAc(b1-2)Man(a1-3)]Man(b1-4)GlcNAc(b1-4)GlcNAc
Method in brief: as §1

[10] = target: Gal(b1-3)[Fuc(a1-4)]GlcNAc(b1-3)Gal(b1-4)[Fuc(a1-3)]GlcNAc
Method in brief: as §1

[11] = target: Gal(b1-4)GlcNAc(b1-2)[Gal(b1-4)GlcNAc(b1-4)]Man(a1-3)[Gal(b1-4)GlcNAc(b1-2)[Gal(b1-4)GlcNAc(b1-6)]Man(a1-6)]Man(b1-4)GlcNAc(b1-4)GlcNAc
Method in brief: as §1

[12] = target: Gal(b1-4)GlcNAc(b1-3)Gal(b1-3)GalNAc
Method in brief: as §1

[13] = target: Gal(b1-4)GlcNAc(b1-3)Gal(b1-4)GlcNAc(b1-2)Man(a1-3)[Gal(b1-4)GlcNAc(b1-3)Gal(b1-4)GlcNAc(b1-2)Man(a1-6)]Man(b1-4)GlcNAc(b1-4)GlcNAc
Method in brief: as §1

[14] = target: Gal(b1-4)GlcNAc(b1-3)Gal(b1-4)GlcNAc(b1-3)Gal(b1-4)GlcNAc(b1-2)Man(a1-3)[Gal(b1-4)GlcNAc(b1-3)Gal(b1-4)GlcNAc(b1-3)Gal(b1-4)GlcNAc(b1-2)Man(a1-6)]Man(b1-4)GlcNAc(b1-4)GlcNAc
Method in brief: as §1

[15] = target: Gal(b1-4)GlcNAc(b1-3)Gal(b1-4)GlcNAc(b1-3)GalNAc
Method in brief: as §1

[16] = target: Gal(b1-4)GlcNAc(b1-3)Gal(b1-4)GlcNAc(b1-3)[Gal(b1-4)GlcNAc(b1-3)Gal(b1-4)GlcNAc(b1-6)]GalNAc
Method in brief: as §1

[17] = target: Gal(b1-4)GlcNAc(b1-3)Gal(b1-4)GlcNAc(b1-6)[Gal(b1-3)]GalNAc
Method in brief: as §1

Gal3S(b1-4)Glc = target: Gal3S(b1-4)Glc
Method in brief: as §1

[18] = target: Gal3S(b1-4)[Fuc(a1-3)]Glc6S
Method in brief: as §1

GalNAc(b1-4)GlcNAc6S = target: GalNAc(b1-4)GlcNAc6S
Method in brief: as §1

GalNAc3S(b1-4)GlcNAc3S = target: GalNAc3S(b1-4)GlcNAc3S
Method in brief: as §1

GlcA(b1-6)Gal = target: GlcA(b1-6)Gal
Method in brief: as §1

[19] = target: GlcA3S(b1-3)Gal(b1-4)GlcNAc(b1-3)Gal(b1-4)Glc
Method in brief: as §1

GlcNAc(b1-3)Gal(b1-4)Glc = target: GlcNAc(b1-3)Gal(b1-4)Glc
Method in brief: as §1

[20] = target: GlcNAc(b1-3)Gal(b1-4)GlcNAc
Method in brief: as §1

[21] = target: GlcNAc(b1-3)Gal(b1-4)GlcNAc(b1-2)Man(a1-3)[GlcNAc(b1-3)Gal(b1-4)GlcNAc(b1-2)Man(a1-6)]Man(b1-4)GlcNAc(b1-4)GlcNAc
Method in brief: as §1

[22] = target: Kdn(a2-3)Gal(b1-4)[Fuc(a1-3)]GlcNAc
Method in brief: as §1

Man(a1-2)Man(a1-3)Man = target: Man(a1-2)Man(a1-3)Man
Method in brief: as §1

[23] = target: Man(a1-3)[Man(a1-6)]Man(a1-6)[Man(a1-2)Man(a1-3)]Man(b1-4)GlcNAc(b1-4)GlcNAc
Method in brief: as §1

[24] = target: Man(a1-3)[Man(a1-6)]Man(a1-6)[Man(a1-3)]Man(b1-4)GlcNAc(b1-4)GlcNAc
Method in brief: as §1

[25] = target: Neu5Ac(a2-3)Gal(b1-4)GlcNAc(b1-2)[Neu5Ac(a2-3)Gal(b1-4)GlcNAc(b1-6)]Man(a1-6)[Neu5Ac(a2-3)Gal(b1-4)GlcNAc(b1-2)Man(a1-3)][GlcNAc(b1-4)]Man(b1-4)GlcNAc(b1-4)GlcNAc
Method in brief: as §1

[26] = target: Neu5Ac(a2-3)Gal(b1-4)GlcNAc(b1-3)Gal(b1-4)GlcNAc(b1-2)Man(a1-3)[Neu5Ac(a2-3)Gal(b1-4)GlcNAc(b1-3)Gal(b1-4)GlcNAc(b1-2)Man(a1-6)]Man(b1-4)GlcNAc(b1-4)GlcNAc
Method in brief: as §1

[27] = target: Neu5Ac(a2-3)Gal(b1-4)GlcNAc(b1-3)Gal(b1-4)GlcNAc(b1-3)Gal(b1-4)GlcNAc(b1-2)Man(a1-3)[Neu5Ac(a2-3)Gal(b1-4)GlcNAc(b1-3)Gal(b1-4)GlcNAc(b1-3)Gal(b1-4)GlcNAc(b1-2)Man(a1-6)]GalNAc
Method in brief: as §1

[28] = target: Neu5Ac(a2-3)Gal(b1-4)GlcNAc(b1-3)Gal(b1-4)GlcNAc(b1-3)GalNAc
Method in brief: as §1

[29] = target: Neu5Ac(a2-3)[GalNAc(b1-4)]Gal(b1-4)GlcNAc(b1-3)GalNAc
Method in brief: as §1

[30] = target: Neu5Ac(a2-6)Gal(b1-4)GlcNAc(b1-3)Gal(b1-4)GlcNAc(b1-3)Gal(b1-4)GlcNAc(b1-2)Man(a1-3)[Neu5Ac(a2-6)Gal(b1-4)GlcNAc(b1-3)Gal(b1-4)GlcNAc(b1-3)Gal(b1-4)GlcNAc(b1-2)Man(a1-6)]GalNAc
Method in brief: as §1

[31] = target: Neu5Ac(a2-6)Gal(b1-4)GlcNAc(b1-3)Gal(b1-4)GlcNAc(b1-3)[Neu5Ac(a2-6)Gal(b1-4)GlcNAc(b1-3)Gal(b1-4)GlcNAc(b1-6)]GalNAc
Method in brief: as §1

[32] = target: Neu5Ac(a2-6)Gal(b1-4)GlcNAc(b1-3)Gal(b1-4)[Fuc(a1-3)]GlcNAc(b1-3)Gal(b1-4)[Fuc(a1-3)]GlcNAc
Method in brief: as §1

Neu5Ac(a2-6)GalNAc = target: Neu5Ac(a2-6)GalNAc
Method in brief: as §1

B1: mCC1-Hexahis-Precomplexed (Mus musculus), P31809 (protein)
chain: MELASAHLHKGQVPWGGLLLTASLLASWSPATTAEVTIEAVPPQVAEDNNVLLLVHNLPLALGAFAWYKGNTTAIDKEIARFVPNSNMNFTGQAYSGREIIYSNGSLLFQMITMKDMGVYTLDMTDENYRRTQATVRFHVHPILLKPNITSNNSNPVEGDDSVSLTCDSYTDPDNINYLWSRNGESLSEGDRLKLSEGNRTLTLLNVTRNDTGPYVCETRNPVSVNRSDPFSLNIIYGPDTPIISPSDIYLHPGSNLNLSCHAASNPPAQYFWLINEKPHASSQELFIPNITTNNSGTYTCFVNNSVTGLSRTTVKNITVLEPVTQPFLQVTNTTVKELDSVTLTCLSNDIGANIQWLFNSQSLQLTERMTLSQNNSILRIDPIKREDAGEYQCEISNPVSVRRSNSIKLDIIFDPTQGGLSDGHHHHHH
glycan array binding signal (z-score) [1]: -0.163
glycan array binding signal (z-score) [2]: -0.097
glycan array binding signal (z-score) [3]: -0.18
glycan array binding signal (z-score) [4]: 0.277
glycan array binding signal (z-score) [5]: -0.024
glycan array binding signal (z-score) [6]: -0.231
glycan array binding signal (z-score) [7]: -0.189
glycan array binding signal (z-score) (Gal(a1-4)Gal(b1-4)GlcNAc): -0.227
glycan array binding signal (z-score) [8]: -0.191
glycan array binding signal (z-score) [9]: -0.273
glycan array binding signal (z-score) [10]: -0.217
glycan array binding signal (z-score) [11]: -0.217
glycan array binding signal (z-score) [12]: -0.158
glycan array binding signal (z-score) [13]: 3.85
glycan array binding signal (z-score) [14]: 4.96
glycan array binding signal (z-score) [15]: 6.28
glycan array binding signal (z-score) [16]: 4.46
glycan array binding signal (z-score) [17]: 5.01
glycan array binding signal (z-score) (Gal3S(b1-4)Glc): -0.25
glycan array binding signal (z-score) [18]: -0.049
glycan array binding signal (z-score) (GalNAc(b1-4)GlcNAc6S): -0.282
glycan array binding signal (z-score) (GalNAc3S(b1-4)GlcNAc3S): -0.065
glycan array binding signal (z-score) (GlcA(b1-6)Gal): -0.12
glycan array binding signal (z-score) [19]: -0.235
glycan array binding signal (z-score) (GlcNAc(b1-3)Gal(b1-4)Glc): -0.227
glycan array binding signal (z-score) [20]: -0.246
glycan array binding signal (z-score) [21]: -0.184
glycan array binding signal (z-score) [22]: -0.169
glycan array binding signal (z-score) (Man(a1-2)Man(a1-3)Man): -0.152
glycan array binding signal (z-score) [23]: 4.18
glycan array binding signal (z-score) [24]: -0.197
glycan array binding signal (z-score) [25]: -0.045
glycan array binding signal (z-score) [26]: 7.65
glycan array binding signal (z-score) [27]: 7.6
glycan array binding signal (z-score) [28]: -0.119
glycan array binding signal (z-score) [29]: 3.55
glycan array binding signal (z-score) [30]: 4.99
glycan array binding signal (z-score) [31]: 9.54
glycan array binding signal (z-score) [32]: -0.116
glycan array binding signal (z-score) (Neu5Ac(a2-6)GalNAc): -0.234
